Assay [1] concerns the target Luciferin 4-monooxygenase (Photinus pyralis) (UniProt P08659). The assay can be described thus: qHTS assay to identify small molecule inhibitors of firefly luciferase (AID 1224835). Also: nearly all actives have a fitted effect of over 25% in size. Also: potency is read from the fitted curve at half-maximal effect. A digest of the protocol: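 Inhibition of purified Photinus luciferase is measured by luminescence. Substrate levels (D-luciferin, ATP) sit at their KM values. Each compound is tested in a concentration series.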
(qHTS replaces the single test concentration by a dilution series.)

The nature of assay [2]: qHTS assay to identify small molecule agonists of the constitutive androstane receptor (CAR) signaling pathway - cell viability counter screen (AID 1224836). Also: series mostly up to about 92 µM; nearly all actives have a fitted effect of over 45% in size. A digest of the protocol: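 Multiplexed viability check: HepG2-CYP2B6-hCAR cells, 15-point compound dosing, 0.75 uM PK11195 final, 23 h at 37 C, CellTiter-Fluor fluorescence.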
Assay [3] is described as follows: qHTS assay to identify small molecule antagonists of the constitutive androstane receptor (CAR) signaling pathway - cell viability counter screen (AID 1224837). Also: series mostly up to about 92 µM; nearly all actives have a fitted effect of over 45% in size. An outline of the steps: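 Cytotoxicity counter-screen: CellTiter-Fluor fluorescence after 23 h compound exposure (15-point qHTS) in double-stable HepG2-CYP2B6-hCAR cells, with 50 nM CITCO added.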
Assay [4] has as its target Nuclear receptor subfamily 1 group I member 3 (Homo sapiens) (UniProt Q14994). The assay can be described thus: qHTS assay to identify small molecule antagonists of the constitutive androstane receptor (CAR) signaling pathway (AID 1224838).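 Also: HepG2 cells stably expressing hCAR with CYP2B6 luciferase reporter stimulated by CITCO; nearly all actives have a fitted effect of over 40% in size.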 A digest of the protocol:
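Antagonism measured as luciferase signal (ONE-Glo, 30 min, room temperature) in CAR-stimulated cells: HepG2-CYP2B6-hCAR double-stable line exposed 24 hr at 37 C to compound in a 15-point series plus 50 nM CITCO.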

Assay [5] shares this target. Nature of the assay: qHTS assay to identify small molecule agonists of the constitutive androstane receptor (CAR) signaling pathway (AID 1224839). Also: nearly all actives have a fitted effect of over 15% in size. Also: potency is read from the fitted curve at half-maximal effect. A digest of the protocol: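 Using human hepatoma HepG2 cells engineered with hCAR and a CYP2B6-2.2kb reporter, 15-concentration compound series were incubated 24 h alongside PK11195 at 0.75 uM final, with luminescence quantified afterwards.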

Assay [6] is described as follows: qHTS assay to identify small molecule antagonists of the estrogen related receptor signaling pathway with the pleiotropic PPARgamma coactivator (PGC) from Tox21 10K library - cell viability counter screen (AID 1224840; active = well fitted cell-killing curve with a large enough effect in the repeat runs, not every such curve was filed as active; also: nearly all actives have a fitted effect of over 40% in size). An outline of the steps:
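Counter-screen for cytotoxicity: after 17.5 h compound exposure at 37 C, CellTiter-Fluor reagent added to PGC/ERR cells for 30 min and fluorescence read. Cells were seeded at 2,000 per well 6 h before dosing.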

Assay [7] can be described thus: qHTS assay to identify small molecule antagonists of the estrogen related receptor signaling pathway with the pleiotropic PPARgamma coactivator (PGC) from Tox21 10K library (AID 1224841; call rule not given here; also: actives are mostly falling curves and most rising ones were filed inactive; nearly all actives have a fitted effect of over 50% in size; also: potency is read from the fitted curve at half-maximal effect). A digest of the protocol: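 Luminescence (One-Glo, 30 min at room temperature) after 18 h compound treatment at 37 C of PGC/ERR reporter cells plated at 2,000 cells/well and settled 6 h beforehand.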

The nature of assay [8]: qHTS assay to identify small molecule agonists of the estrogen related receptor signaling pathway with the pleiotropic PPARgamma coactivator (PGC) from Tox21 10K library (AID 1224842). Also: nearly all actives have a fitted effect of over 15% in size. A digest of the protocol:
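Luminescence from One-Glo (30 min, room temperature) measured after PGC/ERR cells had 18 h at 37 C with pinned compound (23 nL in DMSO). Cells had been seeded at 2,000 per well and pre-incubated 6 h.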

Values joined by “and” are separate entries in the source; they are usually repeats but may differ in a detail not shown here. Equal entries are not always repeated. Results filed as inconclusive are left out. The source holds several records for some structures; these can differ, active in one and inactive in another. Active and inactive are the calls of the source. Unless noted, calls follow the shape of the dose curve; as a rule, active = well fitted curve in the direction sought with a large enough effect in the repeat runs; inconclusive = weak or mixed curves; inactive = no such curve, though single readings can be large; an effect the other way counts as inactive or inconclusive.

Sequence of Luciferin 4-monooxygenase (Photinus pyralis) (P08659 whole entry, looked up): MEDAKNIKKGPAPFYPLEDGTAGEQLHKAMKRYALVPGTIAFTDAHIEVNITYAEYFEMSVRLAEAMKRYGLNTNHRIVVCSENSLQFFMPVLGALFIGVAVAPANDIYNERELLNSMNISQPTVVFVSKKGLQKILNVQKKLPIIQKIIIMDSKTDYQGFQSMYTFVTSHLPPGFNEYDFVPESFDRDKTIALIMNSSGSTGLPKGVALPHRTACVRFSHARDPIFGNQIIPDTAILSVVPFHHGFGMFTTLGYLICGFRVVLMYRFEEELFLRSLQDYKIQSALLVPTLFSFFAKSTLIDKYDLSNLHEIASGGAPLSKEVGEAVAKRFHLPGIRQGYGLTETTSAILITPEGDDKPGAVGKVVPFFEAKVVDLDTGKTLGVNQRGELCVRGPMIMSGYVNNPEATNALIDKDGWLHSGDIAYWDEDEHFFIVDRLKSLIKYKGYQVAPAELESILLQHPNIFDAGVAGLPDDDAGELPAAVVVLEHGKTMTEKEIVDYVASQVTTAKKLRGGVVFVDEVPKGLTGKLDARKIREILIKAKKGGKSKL
Sequence of Nuclear receptor subfamily 1 group I member 3 (Homo sapiens) (Q14994 whole entry, looked up): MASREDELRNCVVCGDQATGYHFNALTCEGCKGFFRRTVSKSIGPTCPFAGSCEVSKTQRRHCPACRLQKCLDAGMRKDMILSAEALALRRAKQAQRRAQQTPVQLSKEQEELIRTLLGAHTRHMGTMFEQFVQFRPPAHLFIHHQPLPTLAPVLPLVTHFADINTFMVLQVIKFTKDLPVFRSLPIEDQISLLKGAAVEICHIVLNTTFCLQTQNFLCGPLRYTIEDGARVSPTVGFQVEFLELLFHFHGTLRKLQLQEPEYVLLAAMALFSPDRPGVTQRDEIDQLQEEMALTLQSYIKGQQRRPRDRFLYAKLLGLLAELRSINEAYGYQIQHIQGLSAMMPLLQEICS

Consider `O=C1C(c2[nH]c3ccccc3c2O)=Nc2ccccc21`, for which the Potency entry in assay [1], in assay [2], in assay [3], in assay [5], in assay [6] and in assay [7] was “inactive” throughout. Moreover, the outcome in assay [4] and in assay [8] was inactive.

On to `CC(C)OP(=O)(CP(=O)(OC(C)C)OC(C)C)OC(C)C`, for which the Potency entry in assay [1], in assay [2], in assay [3], in assay [5] and in assay [6] was “inactive” throughout. Also, the compound was called inactive in assay [4].

For `CC(=O)CCC=C(C)C`, the Potency result in assay [1], in assay [2], in assay [3], in assay [6] and in assay [7] was “inactive” in each case. For the same compound, the call in assay [8] was inactive.

Take `O=C(O)c1ccccc1C(=O)O`: the Potency entry in assay [1], in assay [2], in assay [3], in assay [5] and in assay [6] was “inactive” throughout. Besides, the result in assay [4] was inactive.

Take `CC(CCl)OP(=O)(OC(C)CCl)OC(C)CCl` (stereo not given): the Potency result in assay [1], in assay [2], in assay [3] and in assay [6] was “inactive” each time. Also, the compound was called inactive in assay [4] and in assay [8]. In addition, the Potency in assay [7] is 38.6 µM (active) and inactive.

In the case of `CSc1ccc(Cl)cc1`, the Potency result in assay [1], in assay [2], in assay [3], in assay [5] and in assay [6] was “inactive” each time. The compound was called inactive in assay [4].

With `Cc1ccc2ncccc2c1`, the Potency result in assay [1], in assay [2], in assay [3], in assay [5], in assay [6] and in assay [7] was “inactive” throughout. The result in assay [4] and in assay [8] was inactive.

With `CCOC(=O)n1ccn(C)c1=S`, the Potency entry in assay [1], in assay [2], in assay [3] and in assay [6] was “inactive” each time.

Regarding `CC1(C)S[C@@H]2[C@H](NC(=O)COc3ccccc3)C(=O)N2[C@H]1C(=O)O`, the Potency result in assay [1], in assay [2], in assay [3], in assay [5], in assay [6] and in assay [7] was “inactive” each time. Also, the call in assay [4] and in assay [8] was inactive.

Consider `Nc1nc(N)nc(-c2ccccc2)n1`, for which the Potency result in assay [1], in assay [2], in assay [3], in assay [5] and in assay [6] was “inactive” each time. In addition, the compound was called inactive in assay [4].

Regarding `CNC(=S)N(C)C`, the Potency result in assay [1], in assay [2], in assay [3], in assay [5] and in assay [6] was “inactive” each time. Besides, the call in assay [4] was inactive.

`CN(C)c1ccc(Cc2ccc(N(C)C)cc2)cc1`: the Potency entry in assay [1], in assay [2], in assay [3], in assay [6] and in assay [7] was “inactive” throughout. For the same compound, the compound was classed as inactive in assay [8].

On to `Nc1ccc(Cl)c(N)c1`, for which the Potency result in assay [1], in assay [2], in assay [3] and in assay [6] was “inactive” in each case.

For `C=CC(=O)OCCC(=O)O`, the Potency entry in assay [1], in assay [2], in assay [3], in assay [5], in assay [6] and in assay [7] was “inactive” throughout. Also, in assay [4], the compound was classed as inactive.

Consider `CCOCCOCCOCCO`, for which the Potency entry in assay [1], in assay [2], in assay [3], in assay [5] and in assay [6] was “inactive” in each case. Moreover, the call in assay [4] was inactive.

Turning to `O=C(OCC1CCC2OC2C1)C1CCC2OC2C1` (stereo not given), the Potency entry in assay [1], in assay [2], in assay [3], in assay [5] and in assay [6] was “inactive” throughout. Also, the result in assay [4] was inactive.

On to `O=C1CCCC1`, for which the Potency result in assay [1], in assay [2], in assay [3], in assay [6] and in assay [7] was “inactive” each time. Moreover, the call in assay [8] was inactive.

For the compound `C=CC(C)CCCC(C)(C)O` (stereo not given), the Potency entry in assay [1], in assay [2], in assay [3], in assay [5] and in assay [6] was “inactive” each time. Also, in assay [4], the result was inactive.

As to `OC1C(O)C(O)C(O)C(O)C1O` (stereo not given), the Potency entry in assay [1], in assay [2], in assay [3] and in assay [6] was “inactive” each time.

Take `CC(=O)OC1CC(C)OC(C)O1` (stereo not given): the Potency result in assay [1], in assay [2], in assay [3], in assay [5], in assay [6] and in assay [7] was “inactive” throughout. Further, the call in assay [4] and in assay [8] was inactive.

Turning to `O=C(O)c1ccc(C(=O)O)c(C(=O)O)c1`, the Potency result in assay [1], in assay [2], in assay [3], in assay [5], in assay [6] and in assay [7] was “inactive” in each case. Also, the call in assay [4] and in assay [8] was inactive.

Regarding `Cc1ccc([N+](=O)[O-])cc1S(=O)(=O)O`, the Potency result in assay [1], in assay [2], in assay [3], in assay [6] and in assay [7] was “inactive” throughout. Moreover, the compound was classed as inactive in assay [8].

On to `CC(O)CC(C)(C)O` (stereo not given), for which the Potency result in assay [1], in assay [2], in assay [3] and in assay [6] was “inactive” in each case.

Turning to `O=C1c2ccccc2CCc2ccccc21`, the Potency result in assay [1], in assay [2], in assay [3], in assay [6] and in assay [7] was “inactive” in each case. Moreover, the compound was classed as inactive in assay [4] and in assay [8]. In addition, the Potency in assay [5] was 31.3 µM (active) and 26.6 µM (active).

On to `O=C(O)c1cc2ccccc2cc1O`, for which the Potency is 35.3 µM (active) and 31.7 µM (active) in assay [1]; 43.3 µM (active) in assay [5]. In addition, the Potency result in assay [2], in assay [3], in assay [6] and in assay [7] was “inactive” throughout. The outcome in assay [4] and in assay [8] was inactive.

Consider `OCc1cccc(Oc2ccccc2)c1`, for which the Potency entry in assay [2], in assay [3], in assay [5] and in assay [6] was “inactive” throughout. In assay [4], the compound was classed as inactive.

Take `N[C@H](Cc1c[nH]c2ccccc12)C(=O)O`: the Potency entry in assay [1], in assay [2], in assay [3] and in assay [6] was “inactive” each time.

For `CCCCCCCCCCCCCCCC(=O)OC(C)C`, the Potency entry in assay [1], in assay [2], in assay [3], in assay [5] and in assay [6] was “inactive” throughout. For the same compound, the call in assay [4] was inactive.

As for `CCCCCCCCCCCCCCCCO`, the Potency result in assay [1], in assay [2], in assay [3], in assay [5] and in assay [6] was “inactive” each time. In addition, the outcome in assay [4] was inactive.

In the case of `CCCCCC(=O)O`, the Potency entry in assay [1], in assay [2], in assay [3] and in assay [6] was “inactive” throughout. Moreover, in assay [7], the Potency was 54.5 µM (active) and inactive. In addition, the result in assay [8] was inactive.

(Values after PubChem BioAssay (Tox21).)
